Results published in PubChem BioAssay (Tox21).
Records with an inconclusive call do not appear. The source made the active and inactive calls. Calls come from the whole dose curve; as a rule, active = well fitted cell-killing curve with a large enough effect in the repeat runs; inconclusive = weak or mixed curves, or effect the other way; inactive = flat fitted curve, though single readings scatter.

Assay: qHTS RealTime-Glo MT Cell Viability Assay in HEK293 cells - 0 hour (AID 1224880); note: top concentration of the series differs between compounds; nearly all actives have a fitted effect of over 45% in size
Details: RealTime-Glo luminescence; series mostly up to 76.8 µM; activity change, negative = cytotoxicity: at the top concentration
In short: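 600 cells/well were plated with the nonlytic NanoLuc/prosubstrate reagent, pre-incubated 5 h, then given 23 nL of compound in DMSO. Incubation at 37 C for 40 h, with luminescence from viable-cell-reduced substrate read repeatedly from 0 h.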
% is set by controls: 0 for no effect and ±100 for the full control effect.

With `O=C1c2ccccc2C(=O)C1c1nc2ccccc2c(Br)c1O` as the compound, how does the “activity change, negative = cytotoxicity” value read?
Its value is -9.47% (inactive).

With `OC[C@H]1O[C@@H](n2cnc3c(=S)nc[nH]c32)[C@H](O)[C@@H]1O` as the compound, how does the “activity change, negative = cytotoxicity” value read?
Its value is 9.25% [at 35.3 µM] (inactive).

Which “activity change, negative = cytotoxicity” value does the source give for `CC(C)=CCC/C(C)=C/CC/C(C)=C/C(=O)OCC(=O)[C@@]1(O)CC[C@H]2[C@@H]3CCC4=CC(=O)C=C[C@]4(C)[C@H]3[C@@H](O)C[C@@]21C` here?
The value was -2.58% [at 35.3 µM] (inactive).

With `Nc1nc2ccc([N+](=O)[O-])cc2s1` as the compound, how does the “activity change, negative = cytotoxicity” value read?
Its value is 10.3% (inactive).

Which “activity change, negative = cytotoxicity” value does the source give for `CC(=O)NC1(c2cccc(F)c2)CCN(CC[C@@]2(c3ccc(Cl)c(Cl)c3)CN(c3ccccc3)C(=O)CO2)CC1` here?
The value was -7.91% (inactive).

For `Nc1cccc2c1CN(C1CCC(=O)NC1=O)C2=O` (stereo not given), which “activity change, negative = cytotoxicity” value is on record?
Its value is -0.992% [at 35.3 µM] (inactive).

With `COc1cc(Nc2c(C#N)cnc3cc(OCCCN4CCN(C)CC4)c(OC)cc23)c(Cl)cc1Cl` as the compound, how does the “activity change, negative = cytotoxicity” value read?
The value was -15.4% [at 35.3 µM] (inactive).

With `CN1CCCN=C1COC(=O)C(O)(c1ccccc1)C1CCCCC1` (stereo not given) as the compound, how does the “activity change, negative = cytotoxicity” value read?
Its value is -2.92% [at 35.3 µM] (inactive).

With `Cc1ccccc1S` as the compound, how does the “activity change, negative = cytotoxicity” value read?
Its value is -11.4% [at 35.3 µM] (inactive).

For `CCCCCCCCCCC(=O)O`, which “activity change, negative = cytotoxicity” value is on record?
The value was -8.82% (inactive).

For `CN1C(=O)c2ccccc2C1=O`, which “activity change, negative = cytotoxicity” value is on record?
The value was -2.6% (inactive).

With `CN1CCCC(n2nc(Cc3ccc(Cl)cc3)c3ccccc3c2=O)CC1` (stereo not given) as the compound, how does the “activity change, negative = cytotoxicity” value read?
Its value is 16.6% [at 35.3 µM] (inactive).

With `CC(=O)Nc1ccc(C)cc1C` as the compound, how does the “activity change, negative = cytotoxicity” value read?
Its value is -20.3% (inactive).

For `CN1C(C(=O)Nc2ccccn2)=C(O)c2sccc2S1(=O)=O`, which “activity change, negative = cytotoxicity” value is on record?
The value was -3% [at 35.3 µM] (inactive).

For `CCCC(=O)C(=O)O`, which “activity change, negative = cytotoxicity” value is on record?
Its value is 3.57% (inactive).

For `CC(=O)Oc1ccc([N+](=O)[O-])cc1CCl`, which “activity change, negative = cytotoxicity” value is on record?
Its value is -7.34% (inactive).

With `O=c1cc(-c2ccccc2)oc2cc(O)cc(O)c12` as the compound, how does the “activity change, negative = cytotoxicity” value read?
Its value is -18.1% (inactive).

With `CCCCOc1ccc(OCCCN2CCOCC2)cc1` as the compound, how does the “activity change, negative = cytotoxicity” value read?
Its value is 7.09% [at 35.3 µM] (inactive).

For `CCCCN1CCCC1C(=O)Nc1c(C)cc(C)cc1C` (stereo not given), which “activity change, negative = cytotoxicity” value is on record?
Its value is -1.26% [at 35.3 µM] (inactive).

With `CCOC(=O)c1ccc(O)c(O)c1` as the compound, how does the “activity change, negative = cytotoxicity” value read?
The value was -2.22% [at 35.3 µM] (inactive).
